Screening data: PubChem BioAssay, National Center for Advancing Translational Sciences (NCATS)
Rab9 prom act – qHTS Assay for Rab9 Promoter Activators; Huh7 Rab9 promoter-luciferase reporter, luminescence, 24 h; Potency, µM (titrated, usually from 9.22 µM), inactives show top-dose activation, negative = inhibition, actives largely listed as activators; hit rate 2.8% among 320,000; note: % of control where 0% means no effect; nearly all actives have a fitted effect of over 60% in size
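Cell-based reporter: Huh7 stable for Rab9 promoter-driven luciferase, plated in reduced-serum medium with 10% FBS at 1500 cells/well, compound-treated 24 h at 37 °C, luminescence read after 10 min reagent.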
FLuc modulator – qHTS profiling assay for firefly luciferase inhibitor/activator using purifed enzyme and Km concentrations of substrates (counterscreen for miR-21 project); purified FLuc, Km substrates, luminescence inhibition; Potency, µM (doses to about 57.5 µM), for the others: top-dose activity change, negative = inhibition, usual class: inhibitors; hit rate 6.9% among 360,000; AID 588342, 2011;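 note: plate controls were vehicle for no effect and reference inhibitor for full effect; nearly all actives have a fitted effect of over 55% in size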
Target sequence (P08659 whole entry, looked up): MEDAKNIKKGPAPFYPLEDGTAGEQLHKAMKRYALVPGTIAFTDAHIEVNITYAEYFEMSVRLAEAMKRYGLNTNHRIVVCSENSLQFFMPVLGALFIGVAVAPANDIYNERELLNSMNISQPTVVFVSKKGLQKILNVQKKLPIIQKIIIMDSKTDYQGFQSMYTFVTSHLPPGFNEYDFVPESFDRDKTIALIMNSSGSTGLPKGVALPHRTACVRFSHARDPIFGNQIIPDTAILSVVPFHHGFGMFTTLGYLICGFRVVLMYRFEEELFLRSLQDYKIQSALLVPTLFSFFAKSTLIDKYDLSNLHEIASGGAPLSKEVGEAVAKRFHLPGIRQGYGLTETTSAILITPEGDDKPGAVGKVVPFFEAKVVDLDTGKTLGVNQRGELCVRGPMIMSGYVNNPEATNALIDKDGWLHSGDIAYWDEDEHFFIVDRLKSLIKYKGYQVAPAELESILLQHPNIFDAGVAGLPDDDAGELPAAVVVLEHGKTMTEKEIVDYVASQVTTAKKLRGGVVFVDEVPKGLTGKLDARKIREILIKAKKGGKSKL
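Purified P. pyralis luciferase (10nM final) with 10uM D-luciferin and 10uM ATP (Km levels) in 50mM Tris acetate pH 7.5, 10mM Mg acetate, 0.01% Tween-20, 0.05% BSA; qHTS 6-point titration, ~60 µM downward; luminescence read.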
ELG1 repair inh – qHTS screen for small molecules that inhibit ELG1-dependent DNA repair in human embryonic kidney (HEK293T) cells expressing luciferase-tagged ELG1; hit rate 2.3% among 330,000; Potency, µM (top dose mostly 46.1 µM), without a hit: top-dose activity change, negative = inhibition, actives largely listed as inhibitors; HEK293T ELG1-luciferase reporter, luminescence, 16 h; DNA damage induced by 5-fluorouridine; AID 504467, 2011; note: % is set by controls: 0 for no effect and ±100 for the full control effect; nearly all actives have a fitted effect of over 55% in size
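Luminescence from the luciferase reporter, measured 30 min after ONE-Glo reagent at room temperature, was the read-out. Beforehand, 2,000 cells per well were exposed for 16 hr at 37 °C to 5-fluorouridine together with compound or vehicle.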
SMN2 splice enh – qHTS Assay for Enhancers of SMN2 Splice Variant Expression; AID 1458, 2008; Potency, µM (series often up to 46.1 µM), for the others: at the highest dose activity change, positive = activation, usual class: activators; hit rate 2.8% among 210,000; HEK293 SMN2-luciferase splicing reporter, luminescence, 30-36 h; note: % of control where 0% means no effect; nearly all actives have a fitted effect of over 55% in size
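HEK293 cells carry an SMN2 […]–luciferase reporter in which exon 7 inclusion puts luciferase in frame. Cells were plated 10-12 h before compound addition, then incubated 30-36 h at 37C. ONE-Glo luminescence was read; sodium butyrate at 4.5 mM final served as control.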
ELG1 genotoxic – qHTS screen for small molecules that induce genotoxicity in human embryonic kidney (HEK293T) cells expressing luciferase-tagged ELG1; AID 504466, 2011; hit rate 1.3% among 330,000; HEK293T ELG1-luciferase reporter, luminescence, 16 h; Potency, µM (doses to about 46 µM), for the others: at the top dose activity change, positive = activation, hits mostly activators; note: % of control where 0% means no effect; nearly all actives have a fitted effect of over 60% in size
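Genotoxic stress is detected as increased luminescence from luciferase-tagged ELG1 in HEK293T cells, measured with ONE-Glo after a 16 hr treatment at 37 °C.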
NPC1 prom act – qHTS Assay for NPC1 Promoter Activators. Huh7 NPC1 promoter luciferase reporter, 24 h. Potency, µM (titrated, usually from 9.22 µM), for the others: at the top dose activation, usual class: activators. hit rate 2.4% among 320,000; note: % of control where 0% means no effect; nearly all actives have a fitted effect of over 60% in size
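NPC1 promoter–luciferase Huh7 cells; 24 h compound; luminescence.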
Active calls of the source: *; u = inconclusive; x = no result given; [ ] = dose if it differs, or a comment. Most compounds without a hit are left out; they make up all but 9.2% or so of the library. Calls come from the whole dose curve; as a rule, active = well fitted curve in the direction sought with a large enough effect; inconclusive = small, poorly fitted or top-dose-only effect, or another doubt; inactive = no such curve, though single readings can be large; an effect the other way counts as inactive or inconclusive. Potency is the fitted concentration of half-maximal effect.

SMILES | Rab9 prom act | FLuc modulator | ELG1 repair inh | SMN2 splice enh | ELG1 genotoxic | NPC1 prom act
O=[N+]([O-])c1ccc(NS(=O)(=O)c2cccc3cccnc23)cc1 | 7% | -1% | -4% | x | 1% | -2%
CC1CCN(S(=O)(=O)c2cc(C(=O)N3CCN(c4ncccn4)CC3)ccc2Br)CC1 | 0% | 1% | 18µM* | -7%[1.84 µM] | -2% | -12%
COc1ccc(C(=O)NCC(=O)OCC(=O)NCCC2=CCCCC2)cc1 | -6% | 4% | 9% | 3% | 0% | 0%
CCCCc1cc2c(cn1)=C(OC(=O)c1ccc(Cl)nc1)C(C)(OC(=O)CC)C(=O)C=2 (centres undefined) | x | x | x | -7%[9.22 µM] | x | x
Cc1cc(/C=C(\C#N)C(=O)Nc2ccccc2F)c(C)[nH]1 | 0.56µM* | 2.1µM* | u | x | u | 1.1µM*
COc1ccc(C)cc1Nc1nc(N)c2cc(OC)c(OC)cc2n1 | -1% | u | 5% | 2% | 15% | 2%
FC(F)(F)c1cnc2c(c1)[nH]c(=S)n2-c1ccc(Cl)cc1 | -1% | 1% | 16µM* | x | -14% | -5%
Cc1ccc(NC(=O)CN(C)C(=O)Cc2ccc(Cl)cc2Cl)cc1 | -4% | 0% | -2% | x | -4% | -4%
O=c1c(=O)n(-c2ccccc2)ccn1Cc1cccc(C(F)(F)F)c1 | x | 0% | x | x | x | x
O=C(COc1ccc2ccccc2c1)Nc1nccs1 | 0.35µM* | 0.6µM* | u | x | u | 0.5µM*
C#CCOCCOCCOCCNc1nc(N2CCN(C(=O)CCCCCCCCCCNC(=O)[C@H](CCCCN)n3cc(CCO)nn3)CC2)nc(N2CCN(C(=O)CCCCCCCCCCNC(=O)[C@H](CCCCN)n3cc(C[C@@H](C)CC)nn3)CC2)n1 | 3% | 3% | u | x | 2% | -1%
Cc1cc(C)cc(N=C2NC(=O)/C(=C/c3cccs3)S2)c1 | -2% | -19% | 1% | -22% | 3% | 1%
CC(C)(C)S(=O)(=O)c1cnc2c(-c3ccsc3)cnn2c1N | u | -9% | u | u | 9% | u
CCCS(=O)(=O)NCc1cn2cccc(C)c2n1 | 1% | -1% | 11% | 20% | 4% | -4%
CN(C)CCNC(=O)c1cc2c(s1)-c1ccccc1OC2 | 18% | 19µM* | u | -11% | 23µM* | 17%
Cc1c(Cl)cccc1-n1c(SCC(=O)N2CCC(C(=O)O)CC2)nnc1-c1ccncc1 | -4% | 4% | 11% | 19% | 3% | -1%
O=C(NCc1ccccc1Cl)C1CCN(S(=O)(=O)N2CCCCCC2)CC1 | -3% | -2% | 18µM* | -22% | -1% | -3%
Cc1cccc(NC(=O)Nc2ccncc2)c1 | 17% | 17µM* | u | u | 7% | 12%
Cc1cc(N2CCN(C)CC2)nc2ccc(NC(=O)c3ccc(C(C)(C)C)cc3)cc12 | x | u | x | -97% | x | x
COCCNC(=S)NCCc1ccc(Cl)cc1Cl | 0% | -10% | -7% | 1% | -6% | -1%
C=CCNC(=S)Nc1ccc(Br)cc1F | 1% | -2% | 11% | -20% | -2% | -2%
CCc1ccc(C(=O)CN2CCSC2=N)cc1 | 0.71µM* | 3µM* | u | u | u | 1.6µM*
O=C(Nc1ccc2c(c1)C(=O)N(CC1CCCO1)C2=O)c1cccc(Br)c1 (centres undefined) | 11% | 11µM* | -22% | -17% | -4% | 0%
O=C(COC(=O)c1ccc(Br)cc1)NCCC1=CCCCC1 | -2% | 3% | 7% | -3% | 3% | -3%
COC(=O)c1ccc(COc2ccc(-c3nnn(CC(=O)NC(C)(C)C)n3)cc2)cc1 | -9% | 1% | 19% | 14µM* | u | -2%
SMILES | Rab9 prom act | FLuc modulator | ELG1 repair inh | SMN2 splice enh | ELG1 genotoxic | NPC1 prom act
Cc1ccccc1/C=C\c1nc2ccccc2c(=O)[nH]1 | 0.56µM* | 1.9µM* | u | 10µM* | 18µM* | u
Clc1ccc(/C=N/c2c(-c3ccco3)nc3ccccn23)cc1 | u | 15µM* | 0% | -7% | u | 28%
Cc1nccc2[nH]c(=O)c(C(=O)NC3CCCCC3C)cc12 (centres undefined) | 13% | 1% | u | 13µM* | 18% | -1%
CCC(=O)Nc1ccc(-c2nc3ccccc3c(=O)o2)cc1 | 4% | 1.3µM* | 1% | -5% | -11% | -1%
Cc1ccc(N(C)S(=O)(=O)c2cccc(C(=O)N(C)Cc3cnn(-c4ccccc4)c3)c2)cc1 | -5% | 0% | 16µM* | x | -8% | -7%
COc1cccc(C(=O)Nc2ccc3nc(N4CCN(c5ncccn5)CC4)cc(C)c3c2)c1OC | -13% | x | 2.6µM* | -90% | -12% | -17%
Cc1nn2c(C)c(C(=O)NC(C)c3ccccc3)cnc2c1-c1ccc(F)cc1 (centres undefined) | x | -2% | x | x | x | x
COc1ccc(N/C=C2/CCCCC2=O)cc1 | u | 15µM* | u | 42% | 3% | u
N#CC1(NC(=O)CN2c3cccc4cccc(c34)S2(=O)=O)CCCCC1 | -7% | 1% | 14% | x | 0% | -8%
COC(=O)c1c(C(=O)OC)c2cc(C(=O)c3ccccc3)ccn2c1Cl | 6% | u | 26µM* | -56% | -1% | 1%
Cc1ccc2c(=O)cc(C(=O)Nc3cccc(C(F)(F)F)c3)oc2c1C | x | 2% | x | 4% | x | x
CCOc1ccccc1NC(=O)CSc1cc(=O)n(CC)c2ccccc12 | x | -19% | x | 15% | x | x
COc1ccc(NC(=O)CSC2CCCCC2)cc1 | 3.5µM* | 12µM* | u | 16% | u | 3.2µM*
CCOC(=O)C1=C(C)N(c2ccccc2)C(=O)/C1=C\c1ccc(O)c(OC)c1 | 1% | u | u | x | 0% | -4%
COC(=O)c1c(NC(=O)CN2CCCc3ccccc32)sc(C)c1C | -3% | -12% | 2% | -30% | 0% | 0%
c1ccc(Cc2ccc(OCCn3cncn3)cc2)cc1 | 0% | 1% | 0% | -28% | u | -3%
COc1ccc(OCC(=O)Nc2cccc(-c3nc4ccccc4o3)c2)cc1 | u | u | u | 66% | u | 4.5µM*
Cc1ccc2nc(-c3cccnc3SCC(=O)N3c4ccccc4CC3C)[nH]c2c1 (centres undefined) | u | 5.4µM* | u | 14µM* | u | u
CC(=O)c1cccc(NC(=O)Nc2ccc(C(=O)N3CCOCC3)cc2)c1 | 1% | u | 10µM* | -13% | -10% | 7%
CCc1nn(CC(=O)NCCc2ccc(OC)cc2OC)c(=O)c2cc3c(OC)cccc3n12 | x | -4% | x | -1% | x | x
COc1ccc(C(C)(C)C)cc1NC(=O)COC(=O)C1=NNC(=O)CC1 | -6% | 4% | 9% | x | 2% | -2%
CC(C)(C)C(=O)NCC12C=CC(O1)C1C(=O)N(c3ccccc3)C(=O)C12 (centres undefined) | 0% | 2% | 9% | -19% | -1% | -4%
